# Test results reported in PubChem BioAssay (EPA / NIEHS).
# Inconclusive results are not listed. Some structures have more than one record in an assay (separate samples or runs), and their calls can disagree. Active and inactive are the calls of the source. How the source made its calls, unless noted: active means hit-call score of the fitted dose curve at least 0.9, where 1 is the maximum; inconclusive means response in the unintended direction; inactive means score below 0.9.
# Legend:
# [1] = molecular target: Peroxisome proliferator-activated receptor gamma (Homo sapiens) (UniProt P37231); experiment: NVS_NR_hPPARg: NovaScreen (NVS) Nuclear Receptor Binding Assay for human Peroxisome Proliferator-activated Receptor gamma (PPARg) (AID 2283370)
# Chain of Peroxisome proliferator-activated receptor gamma (Homo sapiens) (P37231 whole entry, looked up): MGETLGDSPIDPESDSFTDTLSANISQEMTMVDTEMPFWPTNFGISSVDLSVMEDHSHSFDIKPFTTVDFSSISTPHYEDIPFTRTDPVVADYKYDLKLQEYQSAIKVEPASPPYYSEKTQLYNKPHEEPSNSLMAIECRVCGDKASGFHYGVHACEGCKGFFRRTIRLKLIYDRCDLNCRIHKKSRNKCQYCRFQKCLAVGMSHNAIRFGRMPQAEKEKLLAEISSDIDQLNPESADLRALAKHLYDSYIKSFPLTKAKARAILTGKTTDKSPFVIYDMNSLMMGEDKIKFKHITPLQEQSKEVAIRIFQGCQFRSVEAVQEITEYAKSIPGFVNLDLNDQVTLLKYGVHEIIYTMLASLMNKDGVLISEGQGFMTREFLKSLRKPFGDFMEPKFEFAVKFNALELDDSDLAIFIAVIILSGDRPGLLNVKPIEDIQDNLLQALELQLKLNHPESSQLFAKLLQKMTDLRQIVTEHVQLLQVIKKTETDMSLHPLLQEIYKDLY
# Procedure, shortened: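 Extracted receptor protein, cell-free; compound incubated 2 h then fluorescence polarization read. Baseline: DMSO. Actives from 25 uM duplicate screen re-run across concentrations.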
# [2] = molecular target: Bile acid receptor (Homo sapiens) (UniProt Q96RI1); experiment: OT_FXR_FXRSRC1_0480: Odyssey Thera (OT) 8-hour HEK293T Protein-Complementation Assay for Farnesoid X receptor/SRC-1 Co-activator (AID 2283383)
# Chain of Bile acid receptor (Homo sapiens) (Q96RI1 whole entry, looked up, the tested form may be a part): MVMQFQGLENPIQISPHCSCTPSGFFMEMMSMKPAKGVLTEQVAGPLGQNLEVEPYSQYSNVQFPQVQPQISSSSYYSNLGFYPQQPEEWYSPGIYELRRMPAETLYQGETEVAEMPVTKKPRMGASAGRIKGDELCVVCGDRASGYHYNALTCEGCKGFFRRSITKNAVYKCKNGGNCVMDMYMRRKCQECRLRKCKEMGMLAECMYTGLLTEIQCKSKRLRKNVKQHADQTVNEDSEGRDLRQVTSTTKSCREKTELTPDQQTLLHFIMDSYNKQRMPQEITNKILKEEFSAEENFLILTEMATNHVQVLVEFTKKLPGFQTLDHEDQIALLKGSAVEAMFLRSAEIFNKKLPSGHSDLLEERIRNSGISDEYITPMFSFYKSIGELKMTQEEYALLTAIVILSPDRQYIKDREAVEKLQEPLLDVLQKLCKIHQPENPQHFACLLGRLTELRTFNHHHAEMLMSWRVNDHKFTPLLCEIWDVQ
# Procedure, shortened: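 Fluorescence intensity read-out, 8 h post-dose, HEK293T protein-fragment complementation; FXR bait and SRC-1 prey each linked to reporter fragments. Activity scored as signal increase over DMSO negative control.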
# [3] = molecular target: Bile acid receptor (Homo sapiens) (UniProt Q96RI1); experiment: OT_FXR_FXRSRC1_1440: Odyssey Thera (OT) 24-hour HEK293T Protein-Complementation Assay for Farnesoid X receptor/SRC-1 Co-activator (AID 2283384)
# Procedure, shortened: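 Fluorescence readout, 24 h post-dose, HEK293T; FXR and SRC-1 fused to complementary reporter fragments, association reconstitutes signal. Positive-direction fit vs DMSO baseline.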
# [4] = CEETOX_H295R_11DCORT: CeeTox H295R High-throughput Steroidogenesis Assay for 11-Deoxycortisol (11DCORT) (AID 2283432; active means hit-call score of the fitted dose curve at least 0.9, where 1 is the maximum; inactive means score below 0.9;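 on AC50: 11-deoxycortisol secreted into the medium measured by LC-MS/MS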); settings: actives raise or lower the signal
# Procedure, shortened: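 Human adrenal H295R cells were prestimulated with 10 uM forskolin for 48 h, then exposed to test chemical (0.1% DMSO final) for 48 h. Medium 11-deoxycortisol was quantified by MTBE extraction and HPLC-MS/MS; bidirectional fitting relative to DMSO.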
# [5] = CEETOX_H295R_CORTIC: CeeTox H295R High-throughput Steroidogenesis Assay for Corticosterone (CORTIC) (AID 2283437; active means hit-call score of the fitted dose curve at least 0.9, where 1 is the maximum; inactive means score below 0.9); settings: actives raise or lower the signal
# Procedure, shortened: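 Medium corticosterone was quantified by tandem mass spectrometry following 48 hours of chemical exposure (0.1% DMSO) in human H295R cells previously stimulated 48 hours with 10 uM forskolin. Viability checked by MTT; chemicals diluted and retested when viability fell below 70%.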
# [6] = CEETOX_H295R_CORTISOL: CeeTox H295R High-throughput Steroidogenesis Assay for Cortisol (AID 2283438; active means hit-call score of the fitted dose curve at least 0.9, where 1 is the maximum; inactive means score below 0.9;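 further: cortisol secreted into medium quantified by LC-MS/MS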); settings: actives raise or lower the signal
# Procedure, shortened: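 Read-out: cortisol in culture medium by reverse-phase C18 HPLC with ESI-positive tandem MS, after MTBE liquid-liquid extraction. Cells: human adrenal H295R, forskolin-primed (10 uM, 48 h) before 48 h chemical exposure in 0.1% DMSO.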
# [7] = CEETOX_H295R_DOC: CeeTox H295R High-throughput Steroidogenesis Assay for DOC (AID 2283439; active means hit-call score of the fitted dose curve at least 0.9, where 1 is the maximum; inactive means score below 0.9); settings: actives raise or lower the signal
# Procedure, shortened: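 Human adrenocortical H295R cells, passages up to 10, received 10 uM forskolin for 48 h before chemical addition. After another 48 h exposure in 0.1% DMSO, secreted DOC was measured by LC-MS/MS, with gain or loss fitted against DMSO controls.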
# [8] = CCTE_Deisenroth_AIME_384WELL_CTox_Active: Cytotoxicity Assessment (CTOX) in CCTE's 384-well Estrogen Receptor Transactivation Assay with AIME metabolic competence (metabolism positive), Deisenroth Lab (AID 2284037);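 further: chemicals first conditioned 2 h by alginate-bound induced rat liver S9 before cells; activity means signal loss indicating cell death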
# Procedure, shortened: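 Cytotoxicity in VM7Luc4E2 breast cells, 24 hour, measured as protease-substrate fluorescence loss, after 2-hour metabolic conditioning with induced rat hepatic S9 in alginate microspheres. Concentrations 0.002 - 200 uM, 10 points, bidirectional fitting.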
# [9] = CCTE_Deisenroth_AIME_384WELL_CTox_Inactive: Cytotoxicity Assessment (CTOX) in CCTE's 384-well Estrogen Receptor Transactivation Assay without AIME metabolic competence (metabolism negative), Deisenroth Lab (AID 2284039);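 further: cell viability via live-cell protease substrate cleaved to fluorescent probe; cells exposed 24 h to medium preincubated 2 h with alginate-water beads without S9; loss of fluorescence signal means loss of viability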
# Procedure, shortened: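 Fluorescent protease-substrate viability readout after 24 h exposure of VM7Luc4E2 cells to conditioned medium. Chemicals (0.002–200 uM) first sat 2 h over alginate-water beads, no S9. Data fitted bidirectionally, loss of signal meaning viability loss.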
# [10] = system: Sodium/Iodide Symporter (NIS), SLC5A5 (gene 6528); experiment: CPHEA_Stoker_NIS_Inhibition_RAIU: CPHEA's Radioactive Iodide Uptake (RAIU) Assay for Sodium/Iodide Symporter (NIS) Inhibition, Stoker and Laws Labs (AID 2283841)
# Procedure, shortened: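 Iodide uptake read as CPM of intracellular 125I (final 329 pM) after 2 h room-temperature exposure in HEPES-buffered HBSS, pH 7.4. Human NIS-expressing HEK293T cells; six concentrations 0.001–100 uM, 0.5% DMSO, normalised to DMSO wells.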
# [11] = CPHEA_Stoker_NIS_Cytotoxicity: Cytotoxicity Assessment for CPHEA's Radioactive Iodide Uptake (RAIU) Assay for Sodium/Iodide Symporter (NIS) Inhibition, Stoker and Laws Labs (AID 2283897);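 on AC50: active means loss of ATP signal versus DMSO meaning cytotoxicity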
# Procedure, shortened: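 CellTiter-Glo ATP luminescence gauged viability in HEK293T cells expressing human NIS after 2 h chemical exposure. Concentrations ran 0.001–100 uM in 0.5% DMSO; DMSO served as baseline for the loss-of-signal fit.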
# [12] = molecular target: Androgen receptor (Homo sapiens) (UniProt P10275); experiment: ATG_AR_TRANS: Attagene TRANS-FACTORIAL HepG2 Assay for human Androgen Receptor (AR) (AID 2282973); settings: HepG2 Attagene TRANS-FACTORIAL AR reporter transcription
# Chain of Androgen receptor (Homo sapiens) (P10275 whole entry, looked up, the tested form may be a part): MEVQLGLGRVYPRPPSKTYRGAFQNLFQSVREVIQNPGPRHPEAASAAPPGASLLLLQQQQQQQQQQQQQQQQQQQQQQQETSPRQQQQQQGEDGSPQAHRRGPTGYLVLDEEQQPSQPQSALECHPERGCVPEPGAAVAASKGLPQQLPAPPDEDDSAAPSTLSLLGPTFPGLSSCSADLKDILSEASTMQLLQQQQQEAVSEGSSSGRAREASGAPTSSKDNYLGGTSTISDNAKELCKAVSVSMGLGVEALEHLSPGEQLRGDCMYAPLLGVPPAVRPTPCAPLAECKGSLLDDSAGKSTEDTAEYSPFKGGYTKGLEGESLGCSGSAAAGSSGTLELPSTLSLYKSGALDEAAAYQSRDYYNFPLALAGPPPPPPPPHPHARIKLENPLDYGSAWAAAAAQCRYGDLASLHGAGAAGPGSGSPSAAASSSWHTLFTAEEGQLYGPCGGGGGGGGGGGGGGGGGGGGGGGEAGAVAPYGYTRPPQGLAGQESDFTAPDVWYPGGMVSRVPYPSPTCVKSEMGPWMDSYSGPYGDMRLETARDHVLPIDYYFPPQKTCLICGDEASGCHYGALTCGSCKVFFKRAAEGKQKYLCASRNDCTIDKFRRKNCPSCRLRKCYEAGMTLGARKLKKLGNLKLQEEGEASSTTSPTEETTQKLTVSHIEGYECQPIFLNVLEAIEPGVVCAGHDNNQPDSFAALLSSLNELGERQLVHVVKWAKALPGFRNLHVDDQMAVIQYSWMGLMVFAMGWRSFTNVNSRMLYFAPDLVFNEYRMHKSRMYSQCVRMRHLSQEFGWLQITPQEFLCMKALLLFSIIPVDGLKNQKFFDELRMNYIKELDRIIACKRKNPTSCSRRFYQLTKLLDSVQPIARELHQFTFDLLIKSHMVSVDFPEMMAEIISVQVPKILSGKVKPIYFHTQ
# Procedure, shortened: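 Chimeric nuclear receptor–Gal4 activity was assessed in human HepG2 hepatocytes after 24 h chemical dosing. Induced reporter mRNA was detected via labelled RT-PCR fragments on capillary electrophoresis, and gain of signal was analysed against DMSO.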
# [13] = molecular target: human Peripheral-type Benzodiazepine Receptor (PBR), TSPO (gene 706) (UniProt P30536); experiment: NVS_MP_hPBR: NovaScreen (NVS) Membrane Protein Assay for human Peripheral-type Benzodiazepine Receptor (PBR) (AID 2283331);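 further: hits reduce radioligand binding relative to DMSO baseline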
# Chain of human Peripheral-type Benzodiazepine Receptor (PBR), TSPO (gene 706) (P30536 whole entry, looked up): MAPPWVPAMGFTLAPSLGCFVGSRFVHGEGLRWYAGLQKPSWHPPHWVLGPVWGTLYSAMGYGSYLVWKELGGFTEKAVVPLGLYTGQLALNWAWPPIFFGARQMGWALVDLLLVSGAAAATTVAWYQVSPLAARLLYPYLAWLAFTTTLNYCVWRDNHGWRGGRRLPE
# Procedure, shortened: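 Cell-free binding to human colonic membrane preparations measured by filter-based scintillation counting after 1 h. Compounds first run at 25 uM in duplicate, then concentration series for actives; signal loss against DMSO baseline.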
# [14] = molecular target: rat Peripheral-type Benzodiazepine Receptor (PBR), Tspo (gene 24230) (UniProt P16257); experiment: NVS_MP_rPBR: NovaScreen (NVS) Membrane Protein Assay for rat Peripheral-type Benzodiazepine Receptor (PBR) (AID 2283335)
# Chain of rat Peripheral-type Benzodiazepine Receptor (PBR), Tspo (gene 24230) (P16257 whole entry, looked up): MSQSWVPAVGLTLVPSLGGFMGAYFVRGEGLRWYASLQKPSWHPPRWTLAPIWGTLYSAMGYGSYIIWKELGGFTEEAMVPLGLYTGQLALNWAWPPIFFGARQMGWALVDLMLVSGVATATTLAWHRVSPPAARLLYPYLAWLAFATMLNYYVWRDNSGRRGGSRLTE
# Procedure, shortened: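 Single-concentration duplicate screening at 25 uM preceded concentration-series retesting of actives. Binding of a specific radioligand to rat kidney membrane PBR was read by filtration radiodetection after 1 h, with plate-wise positive and negative controls.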
# [15] = CCTE_Padilla_ZF_Score.General: CCTE's 144 Hour Post-fertilization zebrafish Assay Score for General Malformation, Padilla Lab (AID 2284411; active means hit-call score of the fitted dose curve at least 0.9, where 1 is the maximum; inactive means score below 0.9)
# Procedure, shortened: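 Malformation, death and hatching were scored at 6 dpf by two blinded observers under a stereo microscope. Embryos were dosed singly from 6-8 hpf in sealed plates of 10% Hanks' at 26C and rinsed on 5 dpf; DMSO baseline.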
# [16] = molecular target: human Ephrin type-A Receptor 1 (EphA1), EPHA1 (gene 2041) (UniProt P21709); experiment: NVS_ENZ_hEphA1: NovaScreen (NVS) Enzymatic Assay for human Ephrin type-A Receptor 1 (EphA1) (AID 2283158);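 further: activity is signal loss versus DMSO meaning EphA1 kinase inhibition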
# Chain of human Ephrin type-A Receptor 1 (EphA1), EPHA1 (gene 2041) (P21709 whole entry, looked up): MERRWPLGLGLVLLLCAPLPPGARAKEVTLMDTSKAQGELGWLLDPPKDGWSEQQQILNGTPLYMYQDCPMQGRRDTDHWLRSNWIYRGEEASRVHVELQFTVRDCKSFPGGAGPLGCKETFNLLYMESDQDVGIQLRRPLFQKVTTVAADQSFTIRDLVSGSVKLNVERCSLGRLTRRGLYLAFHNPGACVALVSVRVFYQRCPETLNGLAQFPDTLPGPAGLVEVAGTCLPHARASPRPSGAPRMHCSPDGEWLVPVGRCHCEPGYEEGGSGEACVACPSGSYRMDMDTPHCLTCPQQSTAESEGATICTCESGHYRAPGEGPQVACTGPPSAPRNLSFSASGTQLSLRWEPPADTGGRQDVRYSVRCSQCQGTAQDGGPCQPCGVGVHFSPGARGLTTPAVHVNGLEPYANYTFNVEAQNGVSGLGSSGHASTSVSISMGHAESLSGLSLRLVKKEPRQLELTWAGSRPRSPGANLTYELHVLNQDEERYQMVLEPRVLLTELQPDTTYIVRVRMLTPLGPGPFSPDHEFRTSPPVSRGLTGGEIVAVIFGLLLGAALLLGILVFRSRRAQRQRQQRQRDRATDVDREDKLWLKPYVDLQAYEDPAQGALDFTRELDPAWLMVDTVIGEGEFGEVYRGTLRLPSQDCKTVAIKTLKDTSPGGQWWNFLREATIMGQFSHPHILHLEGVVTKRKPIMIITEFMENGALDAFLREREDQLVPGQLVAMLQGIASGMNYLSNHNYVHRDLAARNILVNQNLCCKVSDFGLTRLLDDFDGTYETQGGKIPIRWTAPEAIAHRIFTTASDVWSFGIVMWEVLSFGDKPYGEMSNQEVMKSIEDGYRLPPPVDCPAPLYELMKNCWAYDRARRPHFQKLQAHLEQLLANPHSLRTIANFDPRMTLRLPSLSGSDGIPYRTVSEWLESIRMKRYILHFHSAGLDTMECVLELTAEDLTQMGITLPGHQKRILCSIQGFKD
# Procedure, shortened: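 Here the EphA1 protein is recombinant and the substrate fluorescent, with electrophoretic separation before fluorescence detection at 1 hour. Signal loss against DMSO defines activity; plate controls included; follow-up concentration series reach 50 uM.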
# [17] = CCTE_Simmons_CellTiterGLO_HEK293T: Viability Assessment in CCTE's Assays for Thyroperoxidase (TPO) Inhibition, Simmons Lab (AID 2283665);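 on AC50: cells exposed to compound for 24 h before readout; actives reduce ATP signal below DMSO vehicle meaning cytotoxicity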
# Procedure, shortened: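 Luminescent ATP readout (CellTiter-Glo, 20 min at room temperature) after 24 hr exposure of HEK293T cells to 5 nM–87.5 uM final compound; signal loss relative to DMSO vehicle indicated cytotoxicity; dichlone titrated as positive control.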
# [18] = molecular target: human Phosphodiesterase 10 (PDE10), PDE10A (gene 10846) (UniProt Q9Y233); experiment: NVS_ENZ_hPDE10: NovaScreen (NVS) Enzymatic Assay for human Phosphodiesterase 10 (PDE10) (AID 2283195)
# Chain of human Phosphodiesterase 10 (PDE10), PDE10A (gene 10846) (Q9Y233 whole entry, looked up): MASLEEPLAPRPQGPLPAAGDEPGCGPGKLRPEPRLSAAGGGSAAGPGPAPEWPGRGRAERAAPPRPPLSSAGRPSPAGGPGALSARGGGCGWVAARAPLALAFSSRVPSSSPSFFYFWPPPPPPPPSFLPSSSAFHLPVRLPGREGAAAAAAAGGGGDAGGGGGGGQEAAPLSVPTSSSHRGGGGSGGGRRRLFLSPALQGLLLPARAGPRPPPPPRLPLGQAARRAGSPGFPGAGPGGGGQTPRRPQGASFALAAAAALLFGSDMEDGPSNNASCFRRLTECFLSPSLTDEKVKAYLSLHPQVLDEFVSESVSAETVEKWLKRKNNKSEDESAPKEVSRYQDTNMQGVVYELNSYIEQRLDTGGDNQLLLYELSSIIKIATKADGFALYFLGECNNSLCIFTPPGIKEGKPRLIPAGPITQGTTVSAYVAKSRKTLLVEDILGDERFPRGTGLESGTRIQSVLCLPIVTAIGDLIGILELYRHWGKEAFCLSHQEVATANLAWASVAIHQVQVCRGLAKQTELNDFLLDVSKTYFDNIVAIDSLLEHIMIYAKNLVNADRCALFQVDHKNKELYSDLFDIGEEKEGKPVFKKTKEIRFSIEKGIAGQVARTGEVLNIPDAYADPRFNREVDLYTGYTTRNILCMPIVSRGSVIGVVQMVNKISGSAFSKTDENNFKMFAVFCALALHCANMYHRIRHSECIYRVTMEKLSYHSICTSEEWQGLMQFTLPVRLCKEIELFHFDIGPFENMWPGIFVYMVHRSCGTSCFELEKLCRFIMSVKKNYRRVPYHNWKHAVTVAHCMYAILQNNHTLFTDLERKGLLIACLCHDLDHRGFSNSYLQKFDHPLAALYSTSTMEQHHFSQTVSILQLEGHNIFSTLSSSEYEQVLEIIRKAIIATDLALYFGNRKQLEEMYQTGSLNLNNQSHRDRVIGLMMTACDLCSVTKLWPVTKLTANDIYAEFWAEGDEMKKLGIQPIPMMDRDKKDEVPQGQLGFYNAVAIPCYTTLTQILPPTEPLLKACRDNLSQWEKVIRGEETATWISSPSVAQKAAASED
# Procedure, shortened: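 Fluorescence readout after mobility-shift separation of substrate and product, 1 h reaction with recombinant human enzyme. Single-concentration duplicates at 25 uM, then concentration-response up to 50 uM for chemicals reaching threshold; DMSO baseline.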
# [19] = CEETOX_H295R_OHPREG: CeeTox H295R High-throughput Steroidogenesis Assay for OH-Pregnenolone (OHPREG) (AID 2283434; active means hit-call score of the fitted dose curve at least 0.9, where 1 is the maximum; inactive means score below 0.9); settings: actives raise or lower the signal
# Procedure, shortened: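 Secreted 17alpha-hydroxypregnenolone measured by HPLC-MS/MS after liquid-liquid extraction. Human adrenal H295R cells received 48 h forskolin (10 uM) stimulation before 48 h chemical exposure at 0.1% final DMSO; MTT viability in same wells; bidirectional fit against DMSO.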
# [20] = CEETOX_H295R_OHPROG: CeeTox H295R High-throughput Steroidogenesis Assay for OH-Progesterone (OHPROG) (AID 2283435; active means hit-call score of the fitted dose curve at least 0.9, where 1 is the maximum; inactive means score below 0.9;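 on AC50: 17alpha-hydroxyprogesterone secreted into medium measured by HPLC-MS/MS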); settings: actives raise or lower the signal
# Procedure, shortened: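 HPLC-MS/MS quantification of 17alpha-hydroxyprogesterone secreted by H295R cells after 48 h chemical exposure, following 48 h 10 uM forskolin prestimulation. Gain or loss of signal fitted relative to DMSO. Viability checked by MTT in the same wells.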
compound,measurement,setting,value
Cc1cc(C)c(C2=C(OC(=O)CC(C)(C)C)C3(CCCC3)OC2=O)c(C)c1,outcome,[1],inactive
same,outcome,[2],inactive
same,outcome,[3],inactive
same,AC50,[4],72.4 µM (active)
same,outcome,[5],inactive
same,AC50,[6],69.2 µM (active)
same,outcome,[7],inactive
same,outcome,[8],inactive
same,outcome,[9],inactive
O=[N+]([O-])O,outcome,[10],inactive
same,outcome,[11],inactive
O=P(O)(Oc1ccccc1)Oc1ccccc1,outcome,[3],inactive
same,outcome,[10],inactive
same,outcome,[11],inactive
C[C@]12CC[C@H](O)C[C@H]1CC[C@@H]1[C@@H]2C[C@@H](O)[C@]2(C)[C@@H](C3=CC(=O)OC3)CC[C@]12O,outcome,[12],inactive
O=S(=O)(c1ccccc1)c1ccccc1,AC50,[13],10.1 µM (active)
same,AC50,[14],8.45 µM (active)
same,outcome,[15],inactive
CC(C)CCCCCCCOP(=O)(Oc1ccccc1)Oc1ccccc1,AC50,[13],6.03 µM (active)
same,AC50,[14],2.91 µM (active)
CC(=O)C=Cc1ccccc1,outcome,[1],inactive
CC(C)(C)C(=O)CCl,outcome,[16],inactive
C=CCN(CC=C)C(=O)C(Cl)Cl,outcome,[8],inactive
same,outcome,[9],inactive
O=C(CCl)c1ccccc1,AC50,[17],43.8 µM (active)
same,outcome,[10],inactive
same,outcome,[11],inactive
CC(O)CN(CC(C)O)CC(C)O (stereo unspecified),outcome,[3],inactive
S=c1[nH]c2ccccc2[nH]1,outcome,[18],inactive
same,outcome,[17],inactive
CC(C)(c1cc(Cl)c(O)c(Cl)c1)c1cc(Cl)c(O)c(Cl)c1,AC50,[1],1.54 µM (active)
same,outcome,[1],inactive
same,AC50,[17],90.8 µM (active)
same,AC50,[10],9.92 µM (active)
same,AC50,[11],81.3 µM (active)
same,AC50,[8],159 µM (active)
same,AC50,[9],153 µM (active)
O=P1(NCCCl)OCCCN1CCCl (stereo unspecified),outcome,[16],inactive
O=C(O)CCl,outcome,[1],inactive
same,outcome,[17],inactive
same,outcome,[9],inactive
O=[N+]([O-])C=Cc1ccccc1,outcome,[16],inactive
same,outcome,[18],inactive
same,AC50,[15],2.31 µM (active)
O=C1C(Cl)=C(Cl)C(=O)C(Cl)=C1Cl,outcome,[12],inactive
same,outcome,[16],inactive
same,AC50,[13],34.4 µM (active)
same,outcome,[15],inactive
CCCCCCCCCCCC#N,outcome,[18],inactive
CCC(C)(C)O,outcome,[16],inactive
CCCCOP(=O)(O)OCCCC,outcome,[12],inactive
CC(Cc1ccc(C(C)(C)C)cc1)CN1C[C@@H](C)O[C@@H](C)C1 (stereo partly specified),AC50,[2],11.3 µM (active)
same,AC50,[4],13.8 µM (active)
same,AC50,[19],0.0454 µM (active)
same,AC50,[20],0.316 µM (active)
same,outcome,[5],inactive
same,AC50,[6],39.5 µM (active)
same,AC50,[7],9.92 µM (active)
same,outcome,[10],inactive
same,outcome,[11],inactive
Nc1cc(Cl)cc(Cl)c1,outcome,[3],inactive
same,outcome,[17],inactive
CCCOC(=O)c1ccccc1C(=O)OCCC,outcome,[14],inactive
same,outcome,[15],inactive
COCC(=O)N(c1c(C)cccc1C)N1CCOC1=O,outcome,[18],inactive
CC(C)C(=O)Cl,outcome,[12],inactive
same,outcome,[18],inactive
O=C(NC(=O)c1c(F)cccc1F)Nc1ccc(Oc2ccc(C(F)(F)F)cc2Cl)cc1F,AC50,[2],56.3 µM (active)
same,AC50,[3],40.8 µM (active)
same,AC50,[19],12.4 µM (active)
same,AC50,[20],1.37 µM (active)
same,outcome,[8],inactive
CC(C)CCCCCCCOC(=O)c1ccccc1C(=O)OCCCCCCCC(C)C,outcome,[15],inactive
c1ccc(Nc2ccc3ccccc3c2)cc1,AC50,[14],25 µM (active)
same,outcome,[4],inactive
same,outcome,[19],inactive
same,AC50,[20],5.24 µM (active)
same,outcome,[5],inactive
same,outcome,[6],inactive
same,outcome,[7],inactive
same,outcome,[15],inactive
c1ccc2c(c1)CCCC2,outcome,[2],inactive
CNC(=O)Oc1cc(C)c(SC)c(C)c1,outcome,[12],inactive
same,AC50,[14],11.7 µM (active)
same,AC50,[4],39.5 µM (active)
same,outcome,[19],inactive
same,outcome,[20],inactive
same,AC50,[5],21.2 µM (active)
same,outcome,[6],inactive
same,outcome,[7],inactive
CCOP(=O)(OCC)Oc1ccc([N+](=O)[O-])cc1,outcome,[13],inactive
same,outcome,[14],inactive
same,outcome,[2],inactive
same,outcome,[3],inactive
same,outcome,[19],inactive
same,outcome,[20],inactive
